A short description of assay [1]: A CellTox Green Cytotoxicity Assay to monitor cytotoxicity in HEK293 cells - 40 hour (AID 1224871). Note: nearly all actives have a fitted effect of over 45% in size. Note: potency is the fitted concentration of half-maximal effect. The conditions noted are these: CellTox Green fluorescence; series mostly up to 76.8 µM. In outline:
(§1)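 Seeding of HEK293 cells together with cytotoxicity dye preceded a 5 h incubation at 37 C/5% CO2. Test compounds in DMSO were then added and fluorescence monitored across 40 h.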

A short description of assay [2]: qHTS RealTime-Glo MT Cell Viability Assay in HEK293 cells - 16 hour (AID 1224872). Note: top concentration of the series differs between compounds; nearly all actives have a fitted effect of over 50% in size. To be noted: RealTime-Glo luminescence; series mostly up to 76.8 µM. In outline: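 Luminescence generated by NanoLuc from substrate produced by living HEK293 cells served as the viability signal. Each value reflects the reading at its stated time point during continuous 40 h compound exposure at 37 C.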
A general note: Quantitative high-throughput screening tests each substance at several concentrations.

The nature of assay [3]: qHTS RealTime-Glo MT Cell Viability Assay in HepG2 cells - 8 hour (AID 1224873). Note: nearly all actives have a fitted effect of over 55% in size. The conditions noted are these: RealTime-Glo luminescence; series mostly up to 76.8 µM. The gist of the method:
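Real-time viability: cells seeded at 600 per well together with NanoLuc and cell-permeant prosubstrate, compounds added after 5 h incubation. Luminescence tracked at 0, 8, 16, 24, 32 and 40 h of exposure.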

Assay [4] can be described thus: qHTS RealTime-Glo MT Cell Viability Assay in HEK293 cells - 40 hour (AID 1224874). Note: nearly all actives have a fitted effect of over 50% in size. Note: potency is the fitted concentration of half-maximal effect. To be noted: RealTime-Glo luminescence; max response: stronger effect = lower value. The gist of the method: (§2)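 Tox21 screen in HEK293 using RealTime-Glo MT chemistry, with cells and reagent co-dispensed. Luminescence proportional to viable cell number was captured at intervals during 40 h compound exposure at 37 C.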

Assay [5] can be described thus: A CellTox Green Cytotoxicity Assay to monitor cytotoxicity in HEK293 cells - 24 hour (AID 1224875). Note: nearly all actives have a fitted effect of over 45% in size. The conditions noted are these: CellTox Green fluorescence; series mostly up to 76.8 µM. In outline:
as §1

Assay [6] in a line: A CellTox Green Cytotoxicity Assay to monitor cytotoxicity in HepG2 cells - 16 hour (AID 1224876). Note: nearly all actives have a fitted effect of over 45% in size. Note: potency is the fitted concentration of half-maximal effect. The conditions noted are these: CellTox Green fluorescence; series mostly up to 76.8 µM. In outline:
(§3)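 Nonlytic assay: viable cells exclude the dye, so fluorescence scales with cell death. HepG2 at 600 cells/well, compounds added after 5 h, signal read across 40 h.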

The nature of assay [7]: qHTS RealTime-Glo MT Cell Viability Assay in HepG2 cells - 32 hour (AID 1224877). Note: nearly all actives have a fitted effect of over 55% in size. To be noted: RealTime-Glo luminescence; series mostly up to 76.8 µM. The gist of the method:
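Tox21 10K library screened in qHTS format on HepG2 cells carrying RealTime-Glo reagents. Compounds were added after a 5 h preincubation, and the luminescent signal from continuous culture was measured repeatedly during 40 h treatment.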

The nature of assay [8]: A CellTox Green Cytotoxicity Assay to monitor cytotoxicity in HepG2 cells - 24 hour (AID 1224878). Note: nearly all actives have a fitted effect of over 45% in size. Note: potency is the fitted concentration of half-maximal effect. The conditions noted are these: CellTox Green fluorescence; series mostly up to 76.8 µM. The gist of the method:
as §3

Assay [9] in a line: A CellTox Green Cytotoxicity Assay to monitor cytotoxicity in HepG2 cells - 40 hour (AID 1224879). Note: nearly all actives have a fitted effect of over 40% in size. The conditions noted are these: CellTox Green fluorescence; series mostly up to 76.8 µM. In outline: as §3
A short description of assay [10]: qHTS RealTime-Glo MT Cell Viability Assay in HEK293 cells - 0 hour (AID 1224880). The conditions noted are these: RealTime-Glo luminescence; series mostly up to 76.8 µM. In outline:
as §2

Molecules are shown by their SMILES. Several values for one entry are separate records, joined by “and”; a condition that tells them apart may be missing. Equal values may be shown once. Inconclusive results are not listed. Some structures have more than one record in an assay (separate samples or runs), and their calls can disagree. Activity calls are given as the source filed them. Calls come from the whole dose curve; as a rule, active = well fitted curve in the direction sought with a large enough effect in the repeat runs; inconclusive = weak or mixed curves; inactive = no such curve, though single readings can be large; an effect the other way counts as inactive or inconclusive. Residues, ends and D or L forms follow the SMILES beside them.
% is set by controls: 0 for no effect and ±100 for the full control effect.

As for `O=C(O)CCCCCCCC(=O)O`, the Potency entry in [1], in assay [2], in assay [5], in assay [6], in assay [7] and in [8] was “inactive” throughout. For the same molecule, the Potency result in [9] and in assay [10] was “inactive” throughout. Also, the molecule was called inactive in assay [3]. The max response in assay [4] is 2.75% (inactive) and 4.95% (inactive) and 3.91% (inactive).
`Oc1ccc(/C=C/c2cc(O)cc(O)c2)cc1`: the Potency entry in assay [1], in assay [2], in [5], in assay [6], in assay [7] and in assay [8] was “inactive” in each case. Further, the Potency entry in assay [10] is “inactive”. Besides, in [3], the molecule was called inactive. In addition, the Potency in assay [4] was 15.6 µM (active).
As for `NS(=O)(=O)c1cc(C(=O)O)c(NCc2ccco2)cc1Cl`, the Potency result in assay [1], in assay [2], in [5], in assay [7] and in assay [10] was “inactive” in each case. Further, the result in assay [3] was inactive. In assay [4], the max response was -14.3% (inactive) and -0.726% (inactive) and 2.65% (inactive). The Potency is 22 µM (active) and inactive in assay [6]; 17.4 µM (active) and inactive in [8].
For the molecule `COC(=O)[C@H](Cc1ccccc1)NC(=O)[C@@H](N)CC(=O)O` (H-Asp-Phe-OMe), the Potency entry in assay [1], in assay [2], in [5], in assay [6], in assay [7] and in [8] was “inactive” in each case. Also, in [10], the Potency result was “inactive”. The molecule was classed as inactive in assay [3]. In assay [4], the max response is 0.561% (inactive) and -0.312% (inactive) and -3.38% (inactive).
Regarding `Nc1ccc(O)c(C(=O)O)c1`, the Potency result in [1], in [2], in assay [5], in assay [6], in assay [7] and in assay [8] was “inactive” throughout. Also, the Potency result in assay [9] and in assay [10] was “inactive” in each case. Further, the molecule was called inactive in [3]. Also, in [4], the max response was 1.04% (inactive) and -2.7% (inactive) and 0.776% (inactive).
`O=C(c1ccccc1)C(O)c1ccccc1` (stereo not given): the Potency entry in assay [1], in assay [2], in assay [5], in assay [6], in assay [7] and in [8] was “inactive” throughout. Besides, the Potency entry in [9] and in assay [10] was “inactive” in each case. Also, the molecule was called inactive in assay [3]. Moreover, the max response in assay [4] is 5.88% (inactive) and 18.1% (inactive) and 4.15% (inactive).
For `O=C(c1ccccc1)c1ccccc1`, the Potency result in [1], in [2], in assay [5], in assay [6], in assay [7] and in [8] was “inactive” throughout. Further, in assay [10], the Potency result is “inactive”. For the same molecule, the molecule was classed as inactive in assay [3]. In assay [4], the max response is -7.38% (inactive) and -0.339% (inactive) and 9.06% (inactive).
`OC(Cn1cncn1)(Cn1cncn1)c1ccc(F)cc1F`: the Potency entry in assay [1], in assay [2], in assay [5], in [6], in assay [7] and in [8] was “inactive” each time. Besides, the Potency result in assay [10] was “inactive”. The result in [3] was inactive. Moreover, the max response in assay [4] is 7.44% (inactive) and 0.305% (inactive) and 5.93% (inactive).
Regarding `CC1(C)[C@@H]2CC[C@@]1(C)C(=O)C2`, in assay [1], the Potency entry was “inactive and 7.56 µM (active)”. Also, the Potency entry in assay [2], in assay [5], in [6], in assay [7], in assay [8] and in assay [10] was “inactive” each time. Besides, the molecule was classed as inactive in assay [3]. For the same molecule, in assay [4], the max response is 4.23% (inactive) and 1.62% (inactive) and -1.8% (inactive).
Regarding `CCCCC(CC)COC(=O)/C=C/c1ccc(OC)cc1` (stereo not given), the Potency result in [1], in assay [2], in [5], in assay [6], in assay [7] and in [8] was “inactive” throughout. In [10], the Potency result is “inactive”. In assay [3], the result was inactive. In assay [4], the max response is -5.76% (inactive) and 7.72% (inactive) and 2.19% (inactive).
With `CCCCCCCCCCCCCCCC(=O)O`, the Potency result in [1], in assay [2], in assay [5], in assay [6], in [7] and in assay [8] was “inactive” in each case. Further, the Potency entry in assay [10] is “inactive”. Besides, in [3], the molecule was classed as inactive. The max response in assay [4] was -14.7% (inactive) and -1.54% (inactive) and -1.33% (inactive).
For the molecule `O=NO`, the Potency result in assay [1], in assay [2], in [5], in assay [6], in assay [7] and in assay [8] was “inactive” in each case. The Potency result in assay [10] was “inactive”. The molecule was classed as inactive in [3]. Moreover, in [4], the max response was 1.94% (inactive) and 6.27% (inactive) and -0.835% (inactive).
Regarding `Nc1ccc(C(=O)O)cc1`, the Potency entry in assay [1], in [2], in [5], in [6], in [7] and in assay [8] was “inactive” in each case. Further, the Potency result in [9] and in [10] was “inactive” throughout. In assay [3], the molecule was classed as inactive. Besides, in assay [4], the max response is -12% (inactive) and -18.6% (inactive) and -17.3% (inactive).
As to `CC(=O)NS(=O)(=O)c1ccc(N)cc1`, the Potency result in assay [1], in assay [2], in [5], in assay [6], in assay [7] and in [8] was “inactive” each time. For the same molecule, the Potency entry in assay [9] and in assay [10] was “inactive” each time. For the same molecule, the result in assay [3] was inactive. In assay [4], the max response was 9.67% (inactive) and 1.24% (inactive) and 4.39% (inactive).
Take `O=C(O)CCCCC(=O)O`: the Potency result in assay [1], in assay [2], in assay [5], in assay [6], in [7] and in assay [8] was “inactive” each time. Also, the Potency entry in [10] was “inactive”. In addition, in assay [3], the result was inactive. The max response in [4] was 4.36% (inactive) and 16.9% (inactive) and 2.15% (inactive).
On to `Cc1ccc(C)c(OCCCC(C)(C)C(=O)O)c1`, for which the Potency result in assay [1], in [2], in assay [5], in assay [6], in assay [7] and in assay [8] was “inactive” in each case. Moreover, the Potency result in assay [9] and in [10] was “inactive” each time. For the same molecule, in [3], the result was inactive. Moreover, the max response in [4] was 7.5% (inactive) and 19.4% (inactive) and 5.2% (inactive).

Values taken from PubChem BioAssay (Tox21).
